Data taken from ChEMBL document CHEMBL3433997, “St. Jude Leishmania screening dataset” (2016).

Key:
Format in all cases: functional
[1] = target: Solute carrier family 2, facilitated glucose transporter member 1 (Homo sapiens) (UniProt P11166); experiment: ST_JUDE_LEISH: Cytotoxicity at 2uM final concentration against transgenic Leishmania Mexicana promastigotes LmGLUT1 that are glucose transport deficient and complemented with the human glucose transporter GLUT1. Activity is measured by DNA content using SYBR green in vitro
[2] = target: Hexose transporter 1 (Plasmodium falciparum) (UniProt O97467); experiment: ST_JUDE_LEISH: Cytotoxicity at 2uM final concentration against transgenic Leishmania Mexicana promastigotes LmPfHT that are glucose transport deficient and complemented with the Plasmodium falciparum hexose transporter. Activity is measured by DNA content using SYBR green in vitro
[3] = target: Glucose transporter (Leishmania mexicana) (UniProt O61059); experiment: ST_JUDE_LEISH: Cytotoxicity at 2uM final concentration against transgenic Leishmania Mexicana promastigotes LmGT2 that are glucose transport deficient and complemented with the L. Mexicana glucose transporter 2. Activity is measured by DNA content using SYBR green in vitro

Chain of Solute carrier family 2, facilitated glucose transporter member 1 (Homo sapiens) (P11166 whole entry): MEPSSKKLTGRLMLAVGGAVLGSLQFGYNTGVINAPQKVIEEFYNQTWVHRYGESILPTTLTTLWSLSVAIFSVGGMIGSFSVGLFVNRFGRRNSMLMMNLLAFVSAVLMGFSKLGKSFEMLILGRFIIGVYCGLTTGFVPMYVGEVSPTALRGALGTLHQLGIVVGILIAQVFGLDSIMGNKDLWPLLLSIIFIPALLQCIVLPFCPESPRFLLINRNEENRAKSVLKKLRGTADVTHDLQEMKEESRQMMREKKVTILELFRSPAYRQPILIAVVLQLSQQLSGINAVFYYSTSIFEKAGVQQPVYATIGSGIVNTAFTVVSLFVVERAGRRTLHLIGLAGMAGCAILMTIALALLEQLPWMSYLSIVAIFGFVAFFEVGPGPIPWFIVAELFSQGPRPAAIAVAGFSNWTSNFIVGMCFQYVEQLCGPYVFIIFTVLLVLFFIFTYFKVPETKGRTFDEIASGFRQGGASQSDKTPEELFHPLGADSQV

| SMILES | inhibition [1] [%] | inhibition [2] [%] | inhibition [3] [%] |
| --- | --- | --- | --- |
| COc1ccc2nccc([C@@H](O)CN3CCC(NCc4ccc5c(c4)N(C)C(=O)CO5)CC3)c2c1 | 0.27 | 0.25 | 0.03 |
| COc1ccc2c(NN=Cc3cccc(Cl)c3)ccnc2c1 | 0.29 | 0.23 | -0.9 |
| COc1ccc2[nH]c(C)cc(=NN=Cc3cccc(Cl)c3)c2c1 | -0.18 | 4.08 | -1.05 |
| CS(=O)(=O)N(c1cccc(F)c1)c1cc(C(=O)N[C@@H](Cc2ccccc2)[C@H](O)CNCc2cccc(C(F)(F)F)c2)cc(N2CCCC2=O)c1 | -2.34 | -1.22 | -0.57 |
| CC(=O)Nc1cccc(C(=O)Nc2cccc(-c3ccc(-c4nc5cccc(C)c5[nH]4)s3)c2)c1 | 3.54 | 1.14 | 0.43 |
| CCN1CCN(Cc2ccc(NC(=O)c3cc4ccc5cccnc5c4[nH]3)cc2)CC1 | 17.2 | 15.9 | 11.4 |
| CN1C(C)(C)CC(NC(=O)c2ccc(-c3nc4cc(Cl)ccc4[nH]3)cc2)CC1(C)C | 1.69 | 2.24 | 2.7 |
| OCC1CCN(Cc2ccc(-c3ccc(-c4nc5cc(F)ccc5[nH]4)cc3)cc2)CC1 | 6.63 | 4.55 | 4.78 |
| COc1ccc2c(c1)C(C)(CCCN(C)C)C(=O)N2C (stereo not given) | 1.02 | 1.36 | 2.15 |
| COc1cc(F)c2ncc(Cl)c(C(O)CN3CCC(NC(=O)c4ccc5c(n4)NC(=O)CO5)CC3)c2c1 (stereo not given) | 1.02 | 0.57 | -1.35 |
| Cc1nnsc1C(=O)Nc1ccc(-c2ccc(-c3nc4ccccc4[nH]3)s2)cc1 | 4.65 | 1.4 | 1.47 |
| Oc1ccc2nc(N3CCNCC3)nc(NCCCc3ccccc3)c2c1 | -0.71 | -0.65 | 0.5 |
| COc1ccc(-c2ccc(NC(=O)c3ccc(Cl)cc3)cc2)cc1CN1CCC(O)CC1 | 3.31 | 2.62 | 2.54 |
| COc1cc2nccc(Nc3ccc(OCc4ccc(NC(C)=O)cc4)cc3)c2cc1OC | 5.38 | 7.36 | 2.65 |
| CN1CCC(N2CCN(Cc3ccc(-c4cccc(-c5nc6ccccc6[nH]5)c4)cc3)CC2)CC1 | 0.9 | 1.87 | 1.93 |
| Cc1cc2[nH]c(-c3ccc(C(=O)NCCCN4CCN(c5cccc(Cl)c5)CC4)cc3)nc2cc1Cl | 1.69 | 3.45 | -1.01 |
| CCOc1ccc(N(CC)S(=O)(=O)c2cc(Br)cc3c2N(C(=O)C2CC2)CC3)cc1 | 2.96 | 2.04 | 1.74 |
| CCCOc1ccc(-c2nonc2NC(=O)c2cccc(OC)c2)cc1OCCC | 8.68 | 10.9 | 10.5 |
| Clc1ccc(Cn2nc(Br)nc2Br)c(Cl)c1 | -0.61 | -1.03 | -4.56 |
| O=c1ccccn1CCCC1CCCCN1 (stereo not given) | 12.2 | 12.2 | 13.5 |
| CCC[C@@H]([C@@H](CC(C)C)C(=O)N[C@@H](CCCCNC(=O)c1ccccn1)C(=O)Nc1nccs1)N(O)C=O | 4.93 | 6.98 | 1.73 |
| Cc1cc2nc(N/C(N)=N/C(=O)NC3CCCCC3)nc(C)c2cc1C | 3.18 | 3.48 | 0.78 |
| O=C(Nc1cccc(Cl)c1)N(CCCn1ccnc1)Cc1csc(-c2ccc(CNCc3ccccc3)cc2)n1 | 5.54 | 3.76 | 4.27 |
| CNC(=O)C1Cc2c([nH]c3ccc(Cl)cc23)C2(CCN(CCc3ccccc3)CC2)N1 (stereo not given) | 3.32 | 0.71 | -2.87 |
| O=C(Cc1ccc(NC(=O)c2ccc(O)c(-c3ccc(Cl)c(Cl)c3)c2)cc1)NCCc1ccc(Cl)c(Cl)c1 | 2.01 | 2.38 | -0.6 |
| CC(C)(C)c1nn(-c2ccccc2)c2[nH]c(=O)c(CNCc3ccc4c(c3)OCO4)cc12 | 6.79 | 3.28 | 3.39 |
| CCCSc1nc2c(c(=O)n1CCc1ccccc1)C1(CCCC1)Cc1ccccc1-2 | -1.58 | 1.38 | 0.24 |
| CN1CCN(CCCN(Cc2csc(-c3ccc(CNCc4ccccc4)cc3)n2)S(=O)(=O)c2cccc3cccnc23)CC1 | 0.74 | 5.92 | 4.06 |

| SMILES | inhibition [1] [%] | inhibition [2] [%] | inhibition [3] [%] |
| --- | --- | --- | --- |
| Cc1cc(O)nc(NC#N)n1 | 2.54 | 3.15 | 2.82 |
| Cc1cc(Cl)c(S(=O)(=O)NC2CCCC2)cc1OCC(=O)NC1CCCCC1 | 3.49 | 2.41 | 3.8 |
| CCCCCCCCn1ccc(=N)cc1 | 4.46 | 3.06 | 0.3 |
| CNS(=O)(=O)c1ccc(NC(=O)c2cc(-c3cccnc3)nc3ccc(Br)cc23)cc1 | 2.58 | 2.73 | 3.77 |
| O=C(C=Cc1ccc(Cl)c(Cl)c1)NCCCCCN1CCC(CCCNC(=O)/C=C/c2ccccc2)CC1 | 3.12 | 2.68 | 1.62 |
| COc1ccc(CNCc2ccsc2)cc1-c1ccc(S(=O)(=O)NCCN2CCCC2)c(C)c1 | -0.35 | -1.19 | -4.07 |
| O=C(Nc1cccc(C(F)(F)F)c1)c1cccc(S(=O)(=O)NC2CCN(CC3CCCCC3)C2)c1 (stereo not given) | 0.18 | -0.46 | 2.99 |
| CCCCCCCC1=NN2C(=N)C(=Cc3cc(Br)c(OCc4ccc(F)cc4)c(OCC)c3)C(=O)N=C2S1 | 3.23 | 3.17 | 2.47 |
| COc1ccc2nccc(N(C)CC3(O)CCN(CC(O)c4ccc5c(c4)NC(=O)CS5)CC3)c2n1 (stereo not given) | -0.29 | -0.78 | -0.26 |
| Cc1cccc2nc(-c3ccc(-c4cccc(CNCCCNS(C)(=O)=O)c4)cc3)[nH]c12 | 0.32 | 0.24 | -0.36 |
| COc1cc(C=CC(=O)N2CCN(Cc3cccc(C)c3)CC2)ccc1OCc1c(C)noc1C | 8.31 | 6.88 | 6.13 |
| O=C(Nc1ccc(N2CCCN(Cc3cccc(F)c3)CC2)cc1)c1cccs1 | -0.38 | -0.87 | -3.03 |
| CN(C)S(=O)(=O)n1ccc2c3c(N)nc(N)nc3ccc21 | 44.3 | 46.3 | 29.3 |
| O=c1cc(NCCCNCc2cccc(SC(F)(F)F)c2)[nH]c2ccccc12 | 3.33 | 3.61 | 3.15 |
| COc1ccc(NC(=O)/C=C/c2ccc(Cl)c(C(F)(F)F)c2)cc1OCCN(C(C)C)C(C)C | 11.7 | 8.04 | 5.51 |
| O=C(Nc1ccc(-c2ccc(CN3CCNCC3)cc2)cc1)c1cccc(Cl)c1 | 107 | 104 | 104 |
| Cc1cc(NC(=O)NC(=N)N)ccc1Cl | 6.27 | 5.72 | 3.21 |
| CN1CCN(CC(=O)Nc2ccc(-c3ccc(-c4nc5cc(C(F)(F)F)ccc5[nH]4)cc3)cc2)CC1 | 2.58 | 0.64 | 1.55 |
| Fc1ccc2c(NN=Cc3ccc(Cl)cc3)ccnc2c1 | 10.8 | 10.9 | 6.76 |
| CCCC(C)Nc1nc(C)cc(NCCC(=O)Nc2ccccc2)n1 (stereo not given) | 6.84 | 8.38 | 2.55 |
| CCN(CC)CCN(Cc1ccc(-c2ccc(C(F)(F)F)cc2)cc1)C(=O)Cn1c(CCc2ccccc2F)nc(=O)c2ccccc21 | 3.8 | 3.39 | 2.3 |
| Cc1ccccc1C1CCN(C2CCC(NC(=O)/C=C/c3cc(F)ccc3C(F)(F)F)CC2)CC1 (stereo not given) | 0.1 | -0.94 | 1.99 |
| CCC(=O)N(c1ccccc1)C1CCN(CCCC(NC(=O)Nc2cc(C(F)(F)F)cc(C(F)(F)F)c2)c2ccc(Cl)c(Cl)c2)CC1 (stereo not given) | -1.01 | 0.47 | 0.22 |
| CC(C)Cc1c(O)nc(SCCN2CCOCC2)[nH]c1=O | -0.96 | 1.54 | -0.43 |
| CC(C)CNCc1cccc(-c2ccc(CN(C(=O)NCCc3ccccc3)C3CCN(Cc4ccccc4)CC3)cc2)c1 | 75.8 | 79.1 | 56.8 |
| Oc1ccc(CN2Cc3ccccc3OC3(CCN(Cc4c[nH]c5cnccc45)CC3)C2)cc1 | -0.29 | -0.21 | -3.09 |
| Cc1sc2nc(CSc3ccccc3)nc(N3CCN(CC(=O)NC4CC4)CC3)c2c1C | -0.96 | -2.01 | -1.85 |
